Screen size: about 13,000 compounds; about 3,200 (25%) showed an effect of 50% or more. Some of the results follow.
What follows are compounds tested on P. falciparum stage V gametocytes. Conditions: 48 h, 5 µM; inhibitor.
Parameters: BacTiter-Glo ATP luminescence viability of purified stage V gametocytes in 384-well plates, per cent inhibition versus DMSO

| Compound | % Inhibition |
| --- | --- |
| CCc1cn2c3c(cc(C(=O)N[C@@H](Cc4cccc(F)c4)[C@H](O)CNC4CCOCC4)cc13)N(C)S(=O)(=O)CC2 [TCMDC-135661] | 11.24% |
| CC(=O)Nc1cccc(C(=O)Nc2ccc(-c3cccc(-c4nc5c(C)cccc5[nH]4)c3)cc2)c1 [TCMDC-132141] | -0.1401% |
| CS(=O)(=O)N(c1ccccc1)c1cc(C(=O)N[C@@H](Cc2ccccc2)[C@H](O)CNC2CC2)cc(N2CCCC2=O)c1 [TCMDC-138891] | 19.46% |
| CC[C@H]1CN2CC[C@H]1C[C@H]2[C@H](OC(=O)c1ccccc1)c1cc(C#N)nc2ccc(OC)cc12 [TCMDC-138208] | 28.19% |
| O=C(Nc1cccc(-c2ccc(CN3CCCC3)cc2)c1)c1ccc(F)cc1 [TCMDC-132636] | -0.2818% |
| CCCCCCCN1CC[C@@H](C[C@H](N)Cc2ccnc3ccc(OC)cc23)[C@@H](CC)C1 [TCMDC-139827] | 11.08% |
| CC(=O)c1ccccc1OCCSc1nnc(Cc2cccs2)n1C1CCCCC1 [TCMDC-123554] | -19.51% |
| c1cc(CNCCc2ccncc2)cc(-c2cccc(-c3nc4ccccc4[nH]3)c2)c1 [TCMDC-132858] | 84.49% |
| CC1(C)[C@H]2CC[C@@H](CNc3nc(NCC(=O)Nc4ccc5ccccc5c4)nc(N4CCC(N5CCCC5)CC4)n3)[C@@H]1C2 [TCMDC-139977] | 10.19% |
| Oc1ccc(CCNc2nc(NCCCOc3cccc(CN4CCCCC4)c3Cl)nc(N3CCNCC3)n2)cc1 [TCMDC-134045] | -20.8% |
| CC(C)Nc1cc(C(=O)N[C@@H](Cc2ccccc2)[C@H](O)CNC(C)(C)c2cccc(C(F)(F)F)c2)cc(N2CCCCS2(=O)=O)c1 [TCMDC-135204] | 0.5792% |
| Cc1noc(C)c1-c1ccc2c(Nc3ccccc3N3CCOCC3)c(C(=O)NCc3ccccc3)cnc2c1.Cl [TCMDC-136667] | -0.5011% |
| CSc1ccc2ccccc2c1CNCCCCCCNCc1c(SC)ccc2ccccc12 [TCMDC-137758] | 72.82% |
| Cc1ccc(C2(CN3CCC(NC(=O)c4[nH]ncc4Cl)CC3)CCCCC2)cc1 [TCMDC-124838] | 29.65% |
| CCOc1ccc(C(C)NC(=O)c2ccc(OC)c(Br)c2)cc1OCC (stereo not drawn) [TCMDC-124876] | 88.58% |
| Cc1cc(N2CCCC2)nc(Nc2ccc(NC(=O)C3CCCC3)cc2)n1 [TCMDC-124964] | -12.42% |
| COCCNCc1ccc(-c2cccc(CNc3ccc(OC)cc3)c2)cc1 [TCMDC-140484] | -1.116% |
| COc1cccc(CN2CCCC(OC(c3ccccc3)c3ccccc3)C2)c1O (stereo not drawn) [TCMDC-136385] | -25.83% |
| Cc1cccc2[nH]c(-c3ccc(-c4cccc(NC(=O)Nc5cccc(C#N)c5)c4)cc3)nc12 [TCMDC-133198] | 83.69% |
| Cc1nc(N)nc(N)c1OCCCCCCOc1ccccc1 [TCMDC-131354] | -4.555% |
| Cc1c(F)cc(C(=O)NC2CC2)cc1-c1ccc2c(cnn2S(=O)(=O)c2ccc(C#N)cc2)c1 [TCMDC-135240] | -5.005% |
| CCOc1cc2ncnc(Nc3ccc(OCc4c(F)cccc4F)c(OC)c3)c2cc1OCC [TCMDC-131911] | 15.37% |
| CNC(=O)NC1=NC(C)(C)N(OCc2ccc(Cl)c(Cl)c2)C(NC(=O)NC)=N1 [TCMDC-131694] | 10.36% |

| Compound | % Inhibition |
| --- | --- |
| O=C(Nc1cccc(CN2CCCN(Cc3ccc(O)cc3)CC2)c1)c1cc2ccccc2s1 [TCMDC-141878] | 32.43% |
| COc1ccc2nc3cc(Cl)ccc3c(NCCN(C)C)c2c1 [TCMDC-139093] | 54.53% |
| Cc1ccc(O)c(CN2CCCC(COC(c3ccc(F)cc3)c3ccc(F)cc3)C2)c1 (stereo not drawn) [TCMDC-136033] | -2.358% |
| COC(=O)COc1cc(C(=O)NCCCCN2CCC(c3ccc4c(c3OC)CCCC4)CC2)ccc1-c1ccc(Cl)cc1 [TCMDC-134372] | 38.74% |
| CC1CCC2(CC1)NC(N)=NC(=N)N2OCCCCCCCCO (stereo not drawn) [TCMDC-131600] | 80.95% |
| O=C(/C=C/c1c[nH]c2ccccc12)NCCCCCN1CCC(c2c[nH]c3ccccc23)CC1 [TCMDC-139207] | -19.56% |
| CNCC(C)(C)c1nc(-c2ccc(Cl)c(O)c2)c(-c2ccncc2)[nH]1 [TCMDC-140762] | -81.65% |
| CN=C(N)c1ccc(NC(=O)c2ccc(C(=O)Nc3ccc(C(N)=NC)cc3)cc2)cc1 [TCMDC-137214] | -8.132% |
| CCOC(=O)c1ccc(NC(=O)Nc2cccc(-c3cccc(-c4nc5ccccc5[nH]4)c3)c2)cc1 [TCMDC-133263] | 2.081% |
| CCCC[C@H](NC(=O)O[C@H](COc1ccc(OCc2ccccc2)cc1)C(C)(C)C)C(=O)C(=O)Nc1ccn[nH]1 [TCMDC-138665] | 67.01% |
| COc1cccc(C2C(C(=O)Nc3ccccc3)=C(C)N=c3sc(=Cc4ccc(O)cc4)c(=O)n32)c1 (stereo not drawn) [TCMDC-125613] | -17.06% |
| CC(=O)c1ccc(-c2cccc3c(CC(=O)Nc4ccc5nccc(N6CCN(C)CC6)c5c4)cccc23)cc1 [TCMDC-139271] | -10.77% |
| COc1ccc(C(=O)C2CC2CN2CC=C(c3c[nH]c4ccc(OC)nc34)CC2)cc1 (stereo not drawn) [TCMDC-136873] | 84.74% |
| Cc1[nH]c(C)c(-c2ccc(Oc3cccc(Cl)c3)cc2)c(=O)c1Cl [TCMDC-137395] | 75.57% |
| COc1ccc2nccc([C@@H](O)CN3CCC(NCCOc4cc(C(F)(F)F)ccc4F)CC3)c2c1 [TCMDC-140658] | 14.45% |
| O=C(Nc1ccc([N+](=O)[O-])cc1)Nc1cc(C(F)(F)F)ccc1F [TCMDC-124367] | -37.77% |
| N#Cc1cccc(COC(=O)C2=C(COc3ccccc3Cl)NC(=O)NC2c2c[nH]c3cnccc23)c1 (stereo not drawn) [TCMDC-136331] | 5.465% |
| O=C(O)C(F)(F)F.O=C1CCCN1CCCNCc1ccc(-c2ccc(-c3nc4cc(C(F)(F)F)ccc4[nH]3)cc2)cc1 [TCMDC-132760] | 37.39% |
| Nc1nc(N)c2c(Sc3ccccc3)cccc2n1 [TCMDC-131943] | 8.754% |
| CN(C)CCN1CCN(Cc2ccc(-c3cccc(-c4nc5ccccc5[nH]4)c3)cc2)CC1 [TCMDC-133795] | 73.83% |
| c1ccc(Oc2ccc(Nc3ccnc4ccc(-c5ccccn5)cc34)cc2)cc1 [TCMDC-138118] | -22.81% |
| COc1cccc(C(=O)Nc2ccc(-c3nc4ccccc4[nH]3)cc2)c1 [TCMDC-124429] | 5.991% |
| COc1ccc2nccc(N(C)CC3(O)CCN(CC(O)c4ccc5c(c4)NC(=O)CS5)CC3)c2n1 (stereo not drawn) [TCMDC-141471] | 38.6% |

| Compound | % Inhibition |
| --- | --- |
| CCOc1c(Cl)cc(Cl)cc1CNCCCNc1nc2ccccc2[nH]1 [TCMDC-140104] | 21.3% |
| Cc1[nH]c(-c2ccc(F)cc2)cc1C(=O)NC1CCN(Cc2ccccc2)CC1 [TCMDC-124396] | 76.63% |
| Cc1cc(=O)[nH]c(NC#N)n1 [TCMDC-123468] | 11.83% |
| Cc1cc(=O)c(-c2cccc(Oc3ccc(Cl)cc3)c2)c(C)[nH]1 [TCMDC-137415] | 52.21% |
| CS(=O)(=O)CCNCc1ccc(-c2cc3c(Nc4ccc(OCc5cccc(F)c5)c(Cl)c4)ncnc3s2)[nH]1 [TCMDC-135511] | -19.72% |
| CCOc1cc(C(=O)N[C@@H](Cc2ccccc2)[C@H](O)CNCc2cc(OC)cc(OC)c2)cc(N2CCCC2=O)c1 [TCMDC-134571] | -29.57% |
| Clc1ccc2nnc(-c3c(Cl)cccc3Cl)n2n1 [TCMDC-124489] | 23.9% |
| COc1ccc(C=C2SC(=N)N(c3ccccc3OC)C2=O)cc1 [TCMDC-124486] | 37.63% |
| Cc1nc(-c2ccc(-c3ccc(C(=O)Nc4ccc(I)c(OCC5CCCN5C)c4)cc3)c(C)c2)no1 (stereo not drawn) [TCMDC-139110] | -18.97% |
| Cc1cc(NC(=O)[C@H](CC2CCCCC2)Nc2ccc(C#N)c3ccccc23)ccc1F [TCMDC-136627] | 3.721% |
| COc1ccc(Cc2nc(N=C(N)Nc3ccccc3)ccc2OC)cc1 [TCMDC-138959] | 88.7% |
| NCC1CCCN1Cc1ccc(-c2ccc(-c3nc4ccc(F)cc4[nH]3)cc2)cc1 (stereo not drawn) [TCMDC-132994] | 65.53% |
| Cc1ccc(C(C)C)cc1CON1C(N)=NC(N)=NC1(C)C [TCMDC-131323] | 26.53% |
| O=C1COc2ccc(CNC3CCC(O)(CCc4ccnc5cc6c(cc45)OCCO6)CC3)nc2N1 (stereo not drawn) [TCMDC-141941] | 32.09% |
| Cc1cccc(Cn2nc(-c3ccccc3)c(N3CCCCC3)cc2=O)c1 [TCMDC-125526] | -20.8% |
| CN(C)CCCOc1cc(NC(=O)Nc2ccc(-c3ccncc3)c3ccccc23)ccc1I [TCMDC-139136] | 21.74% |
| CC1CN(Cc2cccc(-c3ccc(-c4nc5ccccc5[nH]4)cc3)c2)CC(C)O1.O=C(O)C(F)(F)F (stereo not drawn) [TCMDC-133816] | -91.64% |
| Cc1c(C)c2c(c(C)c1O)CCC(C)(CCC(=O)O)O2 (stereo not drawn) [TCMDC-131686] | -4.216% |
| COC(=O)[C@@H](NC(=O)[C@H](CC(C)C)Nc1ccc(C#N)c2ccccc12)c1ccc(O)cc1 [TCMDC-136622] | 62.67% |
| O=C(Nc1cccc(-c2cccc(-c3nc4ccccc4[nH]3)c2)c1)Nc1ccc(Cl)c(Cl)c1 [TCMDC-133276] | -27.25% |
| O=C(CC1CCCC1)Nc1ccc2c(c1)CCC2 [TCMDC-124327] | 8.334% |
| COc1cccc(CCNCCCCCCNCCc2ccc(Cl)cc2)c1 [TCMDC-131284] | 113.2% |
| O=C(NCc1ccc(C(=O)N2CCC(N3CCCCC3)CC2)cc1)c1cc(-c2cccc(C(F)(F)F)c2)ccc1O [TCMDC-139090] | -1.594% |

Source: PMC4552634, “A New Set of Chemical Starting Points with Plasmodium falciparum Transmission-Blocking Potential for Antimalarial Drug Discovery” (PLoS ONE, 2015)
